The list shows a part of the results. No count for the full screen is at hand.
B1: HC1987 (peptide)
chain: CAFVCCSMSYAGNASASA
B2: HC2245 (peptide)
chain: CAEVVTSTWLAGNASASA
B3: HC1014 (peptide)
chain: CAEMEECSQHAGNASASA
B4: FS-2744 (peptide)
chain: CARPRRMTPFAGNASASA
B5: FS-2742 (peptide)
chain: CARPRREAPFAGNASASA
B6: HC1228 (peptide)
chain: CAPPCKPLLRAGNASASA
B7: HC2197 (peptide)
chain: CAEVSTSTWVAGNASASA
B8: HC1868 (peptide)
chain: CATTWCSGSWAGNASASA
B9: HC2056 (peptide)
chain: CAVVCCSGSYAGNASASA
B10: FS-353 (peptide)
chain: CALNGREHRSAGNASASA
B11: FS-134 (peptide)
chain: CALNGRCRRTAGNASASA
B12: FS-41 (peptide)
chain: CAKKGRGKRTAGNASASA
B13: FS-1241 (peptide)
chain: CAPKGRGKRRAGNASASA
B14: FS-935 (peptide)
chain: CAKKGRNRRTAGNASASA
B15: FS-894 (peptide)
chain: CAVTSRSFRTAGNASASA
B16: HC479 (peptide)
chain: CAEHRLEAACAGNASASA
B17: HC1759 (peptide)
chain: CAMEECSQPLAGNASASA
B18: HC2129 (peptide)
chain: CAEYVVCCSMAGNASASA
B19: HC2527 (peptide)
chain: CASTPCSFHLAGNASASA
B20: HC996 (peptide)
chain: CAAAYCLSTGAGNASASA
B21: HC1192 (peptide)
chain: CANAYTTGPCAGNASASA
B22: HC1757 (peptide)
chain: CAMEECSQSLAGNASASA
B23: FS-133 (peptide)
chain: CAHRCRHKRWAGNASASA
B24: FS-830 (peptide)
chain: CAMRSRNGRWAGNASASA
B25: FS-3242 (peptide)
chain: CARAQRFWSWAGNASASA
B26: FS-1421 (peptide)
chain: CATAKREKRWAGNASASA
B27: HC2222 (peptide)
chain: CAEVVTSQWVAGNASASA
B28: HC62 (peptide)
chain: CATTPCGGSWAGNASASA
B29: HC1818 (peptide)
chain: CADTMEECSQAGNASASA
B30: FS-2624 (peptide)
chain: CAVWKRRAEDAGNASASA
B31: FS-1428 (peptide)
chain: CAVHVRIRRDAGNASASA
B32: FS-457 (peptide)
chain: CALPGRDGRDAGNASASA
B33: FS-889 (peptide)
chain: CAVKGRGRRDAGNASASA
B34: FS-940 (peptide)
chain: CALNERIRRDAGNASASA
B35: HC448 (peptide)
chain: CAGNNTLHCPAGNASASA
B36: HC807 (peptide)
chain: CAYSTYGKFLAGNASASA
B37: HC1113 (peptide)
chain: CAHVGPGEGAAGNASASA
B38: FS-85 (peptide)
chain: CARLRDSGRAAGNASASA
B39: HC1637 (peptide)
chain: CAKLKLTPIAAGNASASA
B40: FS-1561 (peptide)
chain: CARLCRRSRAAGNASASA
B41: FS-1859 (peptide)
chain: CARLCRSVSGAGNASASA
B42: FS-601 (peptide)
chain: CAKERREKRAAGNASASA
B43: FS-257 (peptide)
chain: CAKERRYARKAGNASASA
B44: FS-447 (peptide)
chain: CAKESRGARGAGNASASA
B45: FS-859 (peptide)
chain: CARLEREKRAAGNASASA
B46: FS-79 (peptide)
chain: CAQKRREKKAAGNASASA

Biological target: furin, P09958
Sequence (P09958 whole entry): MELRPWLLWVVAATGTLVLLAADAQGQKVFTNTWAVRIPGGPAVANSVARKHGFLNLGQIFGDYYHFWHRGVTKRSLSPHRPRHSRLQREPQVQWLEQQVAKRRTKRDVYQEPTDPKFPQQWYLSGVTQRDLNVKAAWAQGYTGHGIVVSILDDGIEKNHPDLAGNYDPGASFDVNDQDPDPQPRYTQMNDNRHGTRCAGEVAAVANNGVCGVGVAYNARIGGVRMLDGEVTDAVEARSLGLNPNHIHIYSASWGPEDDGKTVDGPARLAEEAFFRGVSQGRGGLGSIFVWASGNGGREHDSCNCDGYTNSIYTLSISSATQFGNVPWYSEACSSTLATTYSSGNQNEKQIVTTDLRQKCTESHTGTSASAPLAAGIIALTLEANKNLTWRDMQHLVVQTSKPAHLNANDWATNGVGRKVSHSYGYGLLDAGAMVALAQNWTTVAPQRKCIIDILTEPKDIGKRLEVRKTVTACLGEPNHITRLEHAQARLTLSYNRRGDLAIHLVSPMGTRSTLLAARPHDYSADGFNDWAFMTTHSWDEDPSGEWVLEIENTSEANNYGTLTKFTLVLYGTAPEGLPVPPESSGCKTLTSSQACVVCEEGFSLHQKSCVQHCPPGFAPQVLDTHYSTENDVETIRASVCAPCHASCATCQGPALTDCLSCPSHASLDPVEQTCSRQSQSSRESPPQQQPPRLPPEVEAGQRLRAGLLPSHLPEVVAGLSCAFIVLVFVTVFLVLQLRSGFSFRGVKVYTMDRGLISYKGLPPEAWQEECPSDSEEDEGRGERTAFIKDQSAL
Experiment: furin cleavage Z-score vs untreated control; higher = more cleavage, active = 3.5 or more, inactive = 1 or less, 8 variable residues between constant flanks
How it was run: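 In 50 mM HEPES pH 7.5 with CaCl2 and NaCl, purified furin was incubated with bead-anchored 8-mer peptide–cDNA fusions at 1:10 enzyme:substrate in 0.01 ml. Incubation times were 7.5, 15 and 30 min. DNA set free by cleavage was adapter-tagged by PCR and sequenced, with read counts taken as abundance. Log counts relative to furin-free reactions, after lowess adjustment and median absolute deviation scaling, form the cleavage Z-score.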

Sequence	furin cleavage Z-score (7.5 min)	furin cleavage Z-score (15 min)	furin cleavage Z-score (30 min)
B1	1.81	-0.389 (inactive)	-0.812 (inactive)
B2	0.791 (inactive)	0.0846 (inactive)	0.0471 (inactive)
B3	-0.42 (inactive)	0.366 (inactive)	1.51
B4	2.59	4.44 (active)	4.82 (active)
B5	9.78 (active)	10.3 (active)	8.49 (active)
B6	0.659 (inactive)	0.392 (inactive)	0.118 (inactive)
B7	-0.613 (inactive)	0.268 (inactive)	-1.55 (inactive)
B8	-0.625 (inactive)	-0.0771 (inactive)	-0.259 (inactive)
B9	-1.92 (inactive)	-0.697 (inactive)	-1.32 (inactive)
B10	0.641 (inactive)	-0.584 (inactive)	-0.522 (inactive)
B11	6.57 (active)	6.93 (active)	8.18 (active)
B12	6.83 (active)	9.38 (active)	6.62 (active)
B13	3.48	3.42	4.16 (active)
B14	9.29 (active)	8.34 (active)	7.42 (active)
B15	1.05	-0.0745 (inactive)	-0.661 (inactive)
B16	1.04	-1.24 (inactive)	-0.381 (inactive)
B17	1.51	1.8	0.466 (inactive)
B18	-0.0811 (inactive)	-0.535 (inactive)	-0.778 (inactive)
B19	-0.634 (inactive)	0.268 (inactive)	1.39
B20	0.288 (inactive)	0.367 (inactive)	-0.487 (inactive)
B21	0.653 (inactive)	0.298 (inactive)	0.115 (inactive)
B22	0.758 (inactive)	-0.436 (inactive)	0.392 (inactive)
B23	5.93 (active)	10.1 (active)	8.03 (active)

Sequence	furin cleavage Z-score (7.5 min)	furin cleavage Z-score (15 min)	furin cleavage Z-score (30 min)
B24	0.613 (inactive)	0.727 (inactive)	2.67
B25	-0.658 (inactive)	-0.187 (inactive)	-0.233 (inactive)
B26	7.45 (active)	10.5 (active)	8.76 (active)
B27	-0.277 (inactive)	-0.189 (inactive)	0.204 (inactive)
B28	-1.67 (inactive)	0.588 (inactive)	-0.211 (inactive)
B29	-0.715 (inactive)	-1.26 (inactive)	-0.384 (inactive)
B30	0.714 (inactive)	-0.547 (inactive)	0.046 (inactive)
B31	15.3 (active)	15.9 (active)	11.3 (active)
B32	-0.75 (inactive)	1.1	0.0293 (inactive)
B33	10.2 (active)	9.87 (active)	8.49 (active)
B34	13.3 (active)	15.6 (active)	11.4 (active)
B35	0.837 (inactive)	0.103 (inactive)	0.597 (inactive)
B36	0.775 (inactive)	-0.645 (inactive)	-0.0395 (inactive)
B37	-0.488 (inactive)	0.461 (inactive)	-1.05 (inactive)
B38	0.0348 (inactive)	-1.47 (inactive)	-0.955 (inactive)
B39	-0.816 (inactive)	-1.09 (inactive)	-2.93 (inactive)
B40	6.16 (active)	7.37 (active)	6.05 (active)
B41	0.288 (inactive)	0.971 (inactive)	1.11
B42	5.22 (active)	4.77 (active)	4.29 (active)
B43	4.36 (active)	5.28 (active)	4.54 (active)
B44	-0.759 (inactive)	-0.656 (inactive)	-0.69 (inactive)
B45	7.92 (active)	10 (active)	6.63 (active)
B46	-0.611 (inactive)	2.25	1.6

From the supplement of paper PMC3545927
